Reference: PubChem BioAssay AID624305 (National Center for Advancing Translational Sciences (NCATS), 2012)
Inconclusive results are not listed. The source made the active and inactive calls. Calls come from the whole dose curve; as a rule, active = well fitted activation curve with a large enough effect; inconclusive = small, poorly fitted or top-dose-only effect; inactive = no such curve, though single readings can be large or run the other way.

Test: qHTS assay for re-activators of p53 using a Luc reporter: Hit Validation; note: nearly all actives have a fitted effect of over 75% in size; for activation: 0% is about no effect
Settings: p53-responsive luciferase reporter cells, luminescence, H1299 line expressing heat-sensitive Ala138Val p53; series mostly up to 46.1 µM
How it was run: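 Hit confirmation with a 1:5 dilution series, at 37 deg C for 24 hrs, in H1299 cells co-expressing temperature-sensitive p53-A138V and p53-responsive luciferase. Nocodazole served as control; luminescence read after 10 min with detection reagent.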
Potency is the fitted concentration of half-maximal effect.

| Structure (SMILES) | Potency | activation |
| --- | --- | --- |
| CC(C)C(=O)OCC(=O)Nc1ccc(N=Nc2ccccc2)cc1 | 5800 nM (active) |  |
| C=CCOc1c(Br)cc(CNCCCN2CCOCC2)cc1OC | inactive |  |
| Nc1nonc1-n1nnc(C(=O)N/N=C/c2ccc(Br)cc2)c1CSC1=NCCS1 | 3660 nM (active) |  |
| Cc1cccc(NC2SC(=O)N(c3ccccc3)C2=O)c1 (stereo not drawn) | inactive |  |
| COc1ccc2oc(C(=O)Nc3nc(C)cs3)c(C)c2c1 | 1840 nM (active) |  |
| O=C(/C=C/c1ccco1)Nc1ccccn1 | 2310 nM (active) |  |
| CCCCOC(=O)c1ccc(NC(=O)CSc2nncn2C)cc1 | inactive |  |
| S=c1[nH]nc(-c2ccco2)n1Cc1ccccc1 | inactive |  |
| O=C(Nc1nc2c(s1)CCCC2)C1COc2ccccc2O1 (stereo not drawn) | 231 nM (active) |  |
| CCN(Cc1ccccc1)C(=O)CN1C(=S)NC(C)(C)CC1C (stereo not drawn) |  | -15.4% [at 9.22 µM] (inactive) |
| Cc1ccc(NC(=O)c2ccc(OC(=O)COc3ccc(Cl)c(C)c3)cc2)cc1 | 9200 nM (active) |  |
| Cc1ccc(OCC(=O)Nc2ccc(Cl)cc2)c([N+](=O)[O-])n1 | 16400 nM (active) |  |
| COc1cc(C(=S)N2CCOCC2)ccc1OC(=O)c1ccccc1C | inactive |  |
| C/C(=N\NS(=O)(=O)c1ccc(Cl)cc1)c1ccc(NC(=O)c2ccco2)cc1 | inactive |  |
| COc1cccc(/C=N/NC(=O)c2nc(-c3ccccc3)cc(-c3ccccc3)n2)c1O |  | -23.6% [at 9.22 µM] (inactive) |
| Clc1ccc(OCc2cc(-c3ccccc3)no2)c(Cl)c1 | 1160 nM (active) |  |
| CCOc1ccc(NS(=O)(=O)c2ccc(C(=O)NC3CCN(Cc4ccccc4)CC3)cc2)cc1 | inactive |  |
| Cc1ccc(NC(=S)NC(=O)c2cccs2)cc1F | 9200 nM (active) |  |
| C=CCn1c(C)cc(C(=O)COC(=O)c2ccc(N)c([N+](=O)[O-])c2)c1C | 411 nM (active) |  |

| Structure (SMILES) | Potency | activation |
| --- | --- | --- |
| O=C(c1cccc(S(=O)(=O)NCc2ccc3c(c2)OCO3)c1)N1CCCC1 | inactive |  |
| O=C(Nc1ccc2c(c1)OCO2)c1cc(Cl)ccn1 | 4610 nM (active) |  |
| Cc1cccc(C(=O)OCC(=O)N2CCCCCC2)c1O | 5170 nM (active) |  |
| CS(=O)(=O)c1ccc2nc(NC(=O)c3ccco3)sc2c1 | 14600 nM (active) |  |
| Oc1[nH]c2ccccc2c1C=Nc1ccc2c(c1)OCCO2 | 326 nM (active) |  |
| COC(=O)c1sccc1N/N=C/c1cccc(OC)c1O | 146 nM (active) |  |
| CCCCc1ccc(NC(=S)Nc2ccc(Nc3ccc(OC)cc3)cc2)cc1 | inactive |  |
| Cc1ccc2cc3c(N)c(C(=O)N4CCOCC4)sc3nc2c1 | 1030 nM (active) |  |
| COCCN(Cc1cn[nH]c1-c1ccc2cc(OC)ccc2c1)C(C)C | inactive |  |
| CCCCn1c(SCC(=O)N2CCCC2=O)nc2cc(S(N)(=O)=O)ccc21 | inactive |  |
| CCc1nnc(NC(=O)/C=C/c2ccco2)s1 | 20600 nM (active) |  |
| Clc1ccc(OCc2nc(-c3ccccn3)no2)c(Br)c1 | 1030 nM (active) |  |
| O=C1CC(c2ccc3c(c2)OCCO3)Oc2ccc([N+](=O)[O-])cc21 (stereo not drawn) | 2590 nM (active) |  |
| Cc1ccn2c(c1)nc(=S)n2C(=O)c1ccccc1 | 731 nM (active) |  |
| Cc1ccc2nc(-c3ccc(NC(=O)COC(=O)c4ccc(Br)o4)cc3)sc2c1 | 51.7 nM (active) |  |
| COC(=O)C1=C(C(=O)c2ccccc2)C(c2ccc(OC)c(OC)c2)Nc2nnnn21 (stereo not drawn) | inactive |  |
| Brc1c(CSc2nc3ccccc3s2)nc2ncccn12 | 9200 nM (active) |  |
| CC(=O)c1ccc(N2Cc3ccccc3C2=NC(=O)c2cccs2)cc1 | inactive |  |
| CN(C)/C=N/c1cnc(C(=O)c2ccc(Cl)cc2)n1C | 2590 nM (active) |  |
